According to PubChem BioAssay:

What was measured:
[1] = biological target: Tumor necrosis factor receptor superfamily member 10B (Homo sapiens) (UniProt O14763); test: caspase-8 TRAIL sensitization, hit retest, confirmation, cell-based, NB7+caspase-8, with/without TRAIL, luminescence panel (AID 651596); details: NB7 neuroblastoma + caspase-8, TRAIL sensitization, luminescence viability, with TRAIL, mean of runs, at 10 µM, stronger effect = higher value
[2] = as above; details: NB7 neuroblastoma + caspase-8, without TRAIL, luminescence viability, without TRAIL, mean of runs, at 10 µM

Tumor necrosis factor receptor superfamily member 10B (Homo sapiens), sequence (O14763 whole entry, looked up): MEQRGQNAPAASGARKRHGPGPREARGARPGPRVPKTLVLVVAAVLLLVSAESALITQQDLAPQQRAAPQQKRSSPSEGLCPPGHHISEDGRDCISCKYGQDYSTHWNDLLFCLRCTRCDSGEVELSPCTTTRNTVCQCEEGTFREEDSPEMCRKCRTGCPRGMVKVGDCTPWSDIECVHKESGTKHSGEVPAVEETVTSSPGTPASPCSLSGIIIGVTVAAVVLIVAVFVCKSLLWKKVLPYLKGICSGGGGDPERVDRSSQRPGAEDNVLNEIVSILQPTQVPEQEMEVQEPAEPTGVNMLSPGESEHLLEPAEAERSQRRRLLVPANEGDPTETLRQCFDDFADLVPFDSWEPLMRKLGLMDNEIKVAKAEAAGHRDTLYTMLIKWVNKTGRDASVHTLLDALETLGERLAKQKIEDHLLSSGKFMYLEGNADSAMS

Structure (SMILES) | activity [1] | activity [2]
O=C(Nc1ccccc1NC(=O)c1c(F)c(F)c(F)c(F)c1F)c1c(F)c(F)c(F)c(F)c1F | 90.2% | 96.2%
CC[C@@H](C)[C@H](CNC)NC[C@@H](Cc1cccc2ccccc12)NCCc1cccc(C(F)(F)F)c1 | 86.9% | 97.8%
CCCCC1CCC(C(=O)N(CCCC)c2c(N)n(CCCC)c(=O)[nH]c2=O)CC1 (configuration not stated) | 81.5% | 77.5%
COc1ccc(NC(=O)N2CCc3ccccc32)cc1 | 64.4% | 64%
Cc1ccccc1-c1nnc(-c2cccc3ccccc23)o1 | 47% | 32.4%
CC(C)c1ccc(/C=N/NC(=O)c2c(Cl)cnn2C)cc1 | 80.1% | 71.3%
Cc1ccc(OCCSCc2nnc(NC(=O)Nc3cccc(Cl)c3)s2)cc1 | 36.6% | 43.7%
Cc1ccc(C(=O)Nc2ccc(C)c(S(=O)(=O)N(C)C)c2)s1 | 52.5% | 66.5%
COc1ccccc1N1CCN(c2ccc3ccccc3n2)CC1 | 38.5% | 24.1%
O=C1CCCCC(=O)[C@H](OC(=O)c2ccccc2)C[C@H](c2ccccc2)O1 | 2.17% | 2.2%
Brc1ccc(-c2cn3ccccc3n2)cc1 | 50.8% | 62.2%
CCc1nn2cc(-c3ccccc3)nc2s1 | 79.7% | 78.6%
CCOC(=O)c1ccc(NC(=O)c2nc[nH]c2C(=O)NCCNC(=O)c2[nH]cnc2C(=O)Nc2ccc(C(=O)OCC)cc2)cc1 | 99.4% | 99.5%
O=c1c(-c2ccc3c(c2)OCCO3)coc2cc(OC3OC(CO)C(O)C(O)C3O)ccc12 (configuration not stated) | 51.8% | 53.9%
CCOC(=O)C1=CCN(S(=O)(=O)c2ccccc2Cl)C1c1cccc(F)c1 (configuration not stated) | -2.9% | 11.8%
Cc1cccc(C)c1NC(=O)C1CCN(S(C)(=O)=O)CC1 | 0.425% | -3.45%
CCn1cc(C(=O)NCC(OC)OC)c(=O)c2cc(S(=O)(=O)N3CCC(C)CC3)ccc21 | 57.3% | 64.5%
Nc1nc(N)c2cc(S(=O)(=O)c3ccc4ccccc4c3)ccc2n1 | 64.9% | 72.5%
O=C(CC(Nc1ccc(F)cc1)C(=O)O)c1ccccc1 (configuration not stated) | 63.3% | 53.1%
O=c1cc(-c2c(F)c(F)c(F)c(F)c2F)oc2ccccc12 | 98.1% | 92.1%
Cc1ccnc(NC(=O)c2sc3ccccc3c2Cl)c1 | 91.6% | 90.8%
Cc1ccc2nc(-c3ccc(NC(=O)COC(=O)c4cncc(Br)c4)cc3)sc2c1 | 60.7% | 60.1%
COC(=O)CSc1ncnc2c1sc1nc3c(cc12)COC(C)(C)C3 | 82.5% | 86.8%

Structure (SMILES) | activity [1] | activity [2]
C=C(C)c1nc(Oc2ccccc2)nc(Oc2ccccc2)n1 | 77% | 77.6%
Cc1cc(Cl)n2c(nc3cc(F)c(F)cc32)c1C#N | 91.7% | 99.3%
Cc1ccc(C(=O)O/N=C(\N)c2ccc(Br)cc2)cc1C | 82.5% | 88.2%
CC1CCC(C(C)C)C(OC(=O)Cn2c(-c3ccc(Cl)cc3)[n+](C)c3ccccc32)C1 (configuration not stated) | 76.7% | 62%
COc1ccc(C(=O)Nc2ccccc2C(=O)N/N=C/c2ccco2)cc1 | 87.6% | 59.1%
Cc1nn(-c2ccccc2)c(Cl)c1/C=N/NC(=O)c1ccn[nH]1 | 79.8% | 71.3%
COc1ccc(C(=O)Nc2cccc(/C=C/c3nc4ccccc4c(=O)[nH]3)c2)cc1 | 73.5% | 60.9%
Cc1cccc(/C=C/c2nc3ccccc3c(=O)[nH]2)c1 | 61.5% | 65%
Cc1ccc(NC(=O)N2CCc3ccccc32)cc1C | 71.9% | 66.1%
COc1ccc2nc(NC(=O)c3ccccc3F)sc2c1 | 78.1% | 73.8%
CSc1nnc(NC(=O)c2nc(S(=O)(=O)Cc3cccc(C)c3)ncc2Cl)s1 | 93% | 88.3%
Cc1ccc(-c2nnc(NC(=O)c3ccco3)s2)cc1 | 58.6% | 62.7%
CCOC(=O)c1cnc2c(-c3ccccc3)cnn2c1C | 50% | 35.7%
Cc1ccc2nc(-c3ccc(NC(=O)COC(=O)c4ccco4)cc3)sc2c1 | 73.4% | 74.6%
C=CCOc1ccc(/C=C/C(C)=N\O)cc1 | 57.2% | 71.7%
CCOC(=O)c1sc(NC(=O)c2ccccc2OC)nc1C | 26.1% | 31.9%
O=C(Nc1ccc(NC(=O)c2ccccc2F)cn1)c1ccco1 | 66.8% | 58.3%
C=CCNc1nc(NCc2ccc(NC(C)=O)cc2)c2sc(-c3ccccc3)cc2n1 | 46.1% | 43.1%
COc1ccccc1NC(=O)CSc1ccc(-c2ccc(-n3ccnc3)cc2)nn1 | 47% | 38.6%
O=C(CCl)N1CCN(S(=O)(=O)c2ccc3ccccc3c2)CC1 | 94.9% | 64.7%
O=C(Nc1ccccc1)Nc1ccc(C(=O)N2CCCC2)cc1 | 65.6% | 71.5%
N=c1n(CC(=O)c2ccc(Br)s2)c2ccccc2n1Cc1ccccc1 | 20.9% | 20.6%
CN(C)c1ncnc2c1ncn2C1OC(CO)C(O)C1O (configuration not stated) | 57.1% | 45.3%
